# According to PubChem BioAssay AID588726 (The Scripps Research Institute Molecular Screening Center, 2011):
# The whole screen tested about 360,000 compounds, of which about 8,200 (2.3%) were called active. The list comes from a sample in which actives are over-represented; it also holds similar structures and randomly drawn compounds. Values without a mark were called inactive. No stated cut-off is given here; in the data, active means inhibition above about 27%; inactive means the rest.
# Biological target: Fructose-bisphosphate aldolase (Mycobacterium tuberculosis (strain ATCC 25618 / H37Rv)) (UniProt P9WQA3)
# Sequence (P9WQA3 whole entry, looked up): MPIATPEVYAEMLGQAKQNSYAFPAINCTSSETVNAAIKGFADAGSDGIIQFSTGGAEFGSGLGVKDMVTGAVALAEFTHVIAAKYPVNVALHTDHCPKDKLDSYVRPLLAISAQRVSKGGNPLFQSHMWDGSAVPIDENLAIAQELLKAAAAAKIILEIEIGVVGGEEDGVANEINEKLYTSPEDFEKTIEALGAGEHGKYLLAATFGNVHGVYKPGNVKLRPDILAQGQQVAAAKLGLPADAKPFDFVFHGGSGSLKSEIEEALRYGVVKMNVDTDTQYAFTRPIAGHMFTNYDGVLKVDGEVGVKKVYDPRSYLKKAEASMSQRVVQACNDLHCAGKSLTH
# Assay: Mtb FBA enzyme inhibitors, primary screen, biochemical, fluorescence, strain H37Rv (AID 588726);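 further: 0% = vehicle and 100% = reference inhibitor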
# Conditions: purified M. tuberculosis FBA, fluorescence read-out, at 1 µM, hits give high values
row,SMILES,inhibition
1,CC1(C)CC(=O)c2cc(OCC(=O)NCC3CCCO3)ccc2O1 (stereo not given),78.8% (active)
2,C[C@H](O)[C@@H]1C(=O)N2CCc3ccc(N4CCOCC4)cc3[C@@H]2C[C@@H]1N(C)C(=O)C(C)(C)C,7.29%
3,COc1cccc(N2CC(NC(=O)c3ccc4ccccc4c3)CC2=O)c1 (stereo not given),1.83%
4,COc1ccc2ccn(C)c2c1,0%
5,CCCCN(C)CCCNC(=O)c1cc(-c2cccs2)nc2ccccc12,140% (active)
6,COCCCn1c(SCC(=O)NC2CCCC2)nnc1-c1ccccc1,-5.58%
7,CCOC(=O)COc1cc(OCC(=O)OCC)c2c(=O)cc(-c3ccccc3)oc2c1,39.2% (active)
8,O=C(c1cccc(N2CCCC2=O)c1)N1CCOCC1,-17.6%
9,COc1cc2[nH]c(=O)n(CCC(=O)NC3CCN(Cc4ccccc4)CC3)c(=O)c2cc1OC,5.35%
10,CCN(CC)C(=O)Oc1ccc(Br)cc1C(=O)Nc1ccc(F)c(Cl)c1,-6.9%
11,N#Cc1c(-c2ccccc2)c(-c2ccccc2)n[nH]c1=O,-6.25%
12,COc1ccc(-c2cc3ccc(OCc4nn[nH]n4)cc3oc2=O)cc1,"734% [above what the read-out allows, likely interference] (active)"
13,O=c1c2c(nc3cc(-c4cccc(Cl)c4)[nH]n13)CCCC2,3.87%
14,CCC12CN3CC(CC)(CN(C1)C31C(=O)N(C)c3ccc(C)cc31)C2=O (stereo not given),-4.48%
15,CCOc1ccc(-c2noc(CCC(=O)NC3CCCC3)n2)cc1OC,1.23%
16,COc1ccc(C2C3=C(CCCC3=O)N(CC(=O)O)C3=C2C(=O)CCC3)cc1,47.7% (active)
17,COc1ccc(C(=O)NN2C(=O)C3C(c4ccccc4)C=CC(c4ccccc4)C3C2=O)cc1 (stereo not given),1.1%
18,CCCCn1c(=S)[nH]c2ncccc2c1=O,0.66%
19,CC/C(=N/Nc1ccccc1)c1cnnc(SC)n1,0.39%
20,FC(F)Oc1ccccc1NC(=S)Nc1cccc(Cl)c1Cl,-0.26%
21,CN1CCC[C@@H]1CCO[C@](C)(c1ccccc1)c1ccc(Cl)cc1,-4.31%
22,Cc1ccc2[nH]c(=O)c(COC(=O)c3ccccn3)cc2c1,1.82%
23,CN(C(=O)C1CCOC1)c1nnc(-c2cccnc2)s1 (stereo not given),-7.08%
24,COc1ccc(CN(C)C(=O)c2cc(-c3ccc(C)cc3C)nc3ccccc23)c(OC)c1OC,-0.53%
25,CCCC(C(=O)NCc1ccco1)N(C(=O)CNS(=O)(=O)c1ccccc1)C1CCCC1 (stereo not given),0.18%
